The record followed here is PubChem BioAssay (NCATS).

The structures appear in SMILES notation. Inconclusive results are not listed. Values without a mark were called inactive. Active and inactive are the calls of the source. Unless noted, the call rests on the fitted dose curve.

A short description of test [1]: Cell Viability - BJ (AID 421).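 Further: potency means the concentration at half of the fitted maximal effect; cells exposed to compound for 40 hours at 37 °C before readout.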 As to conditions: BJ fibroblast viability, qHTS. The method, boiled down: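 Cytotoxicity as drop in intracellular ATP (CellTiter-Glo, 20 min RT) after 40 hr compound exposure of BJ fibroblasts at 37 °C. Titrations scaled between DMSO and 100 uM tamoxifen, Hill-fitted for AC50.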
A short description of test [2]: Cell Viability - HepG2 (AID 433).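 Further: potency means the concentration at half of the fitted maximal effect; cells exposed to compound for 40 hours.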 As to conditions: qHTS. The gist of the method:
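ATP luminescence (CellTiter-Glo) after 40 h compound exposure, 37 °C, HepG2, 1500 cells/well, complete medium. Normalized: DMSO = basal, 100 uM tamoxifen = 100% inhibition. AC50 via standard Hill equation.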
For orientation: Quantitative high-throughput screening tests each substance at several concentrations.

Test [3] deals with Cytochrome P450 1A2 (Homo sapiens) (UniProt P05177). Put plainly: p450-cyp1a2 (AID 410). Further: potency means the concentration at half of the fitted maximal effect. As to conditions: recombinant CYP1A2, luciferin-ME demethylation, luminescence; series mostly up to 25.6 µM. The gist of the method: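 Luminescent demethylation readout: Luciferin-ME (100uM, equal to Km) turned over by 20nM CYP1A2 for 60 min at room temperature after NADPH regeneration addition, following 10 min compound preincubation. Normalization used 57 uM furafylline as full inhibition.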
Sequence of Cytochrome P450 1A2 (Homo sapiens) (P05177 whole entry, looked up): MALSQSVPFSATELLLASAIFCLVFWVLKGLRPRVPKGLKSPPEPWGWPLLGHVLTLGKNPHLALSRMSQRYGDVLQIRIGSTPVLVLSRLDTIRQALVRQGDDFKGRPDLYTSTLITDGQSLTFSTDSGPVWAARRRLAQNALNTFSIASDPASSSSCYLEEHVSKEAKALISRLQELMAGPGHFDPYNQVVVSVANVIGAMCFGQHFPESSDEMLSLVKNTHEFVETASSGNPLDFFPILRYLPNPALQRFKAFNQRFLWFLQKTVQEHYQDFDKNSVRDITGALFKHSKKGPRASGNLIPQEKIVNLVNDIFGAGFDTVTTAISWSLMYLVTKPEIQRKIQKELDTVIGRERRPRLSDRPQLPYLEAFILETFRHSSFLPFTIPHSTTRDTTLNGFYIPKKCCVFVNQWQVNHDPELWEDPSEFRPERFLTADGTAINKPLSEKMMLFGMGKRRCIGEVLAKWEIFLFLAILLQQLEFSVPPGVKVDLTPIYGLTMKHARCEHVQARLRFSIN

The nature of test [4]: Cell Viability - Jurkat (AID 426;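 active means dose-dependent loss of cell ATP signal giving a full or clear fitted curve, ranked by lower potency value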;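 further: potency means the concentration at half of the fitted maximal effect; cells exposed to compound for 40 hours at 37 °C before ATP read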). As to conditions: qHTS. The method, boiled down: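 Cytotoxicity taken as drop in cellular ATP (CellTiter-Glo luminescence, 20 min room temperature) after 40 hr, 37C treatment of 5000 Jurkat Clone E6-1 cells per well; concentration-response fitted with Hill equation for AC50.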
The nature of test [5]: Cell Viability - Hek293 (AID 427;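 active means compounds whose dose-response curve shows a full or clear partial loss of cell viability, called from curve shape rather than a numeric limit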;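 further: potency means the concentration at half of the fitted maximal effect; cells exposed to compound for 40 hours at 37 °C before reading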). As to conditions: qHTS. The gist of the method:
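Luminescent ATP content (CellTiter-Glo, 20 min at room temperature) was measured after a 40 hr, 37 °C compound exposure of HEK293 cells. AC50 values came from Hill-equation fits of qHTS concentration-response data normalized to DMSO and 100 uM tamoxifen.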

Test [6] is described as follows: Cell Viability - MRC5 (AID 434).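 Further: potency means the concentration at half of the fitted maximal effect; cells exposed to compound for 40 hours at 37 °C; potency reflects cytotoxicity seen as loss of intracellular ATP.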 As to conditions: MRC5 lung fibroblast viability, qHTS. The method, boiled down: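 AC50 values come from Hill-equation fits of intracellular ATP loss, measured by CellTiter-Glo luminescence. Normal lung fibroblasts (MRC5) had 40 hr compound treatment at 37 C, normalized between DMSO and 100 uM tamoxifen.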
The nature of test [7]: Cell Viability - SK-N-SH (AID 435). Further: potency means the concentration at half of the fitted maximal effect. As to conditions: SK-N-SH neuroblastoma cell viability qHTS. The gist of the method: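 CellTiter-Glo ATP luminescence, 20 min RT read; cells pre-plated 5 hr, compound 40 hr at 37 °C, 1500 cells/well, complete medium. Normalized DMSO = 0, 100 uM tamoxifen = 100% inhibition; Hill-fit AC50.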
Test [8] is described as follows: AP1 Signaling Pathway (AID 357; active means well fitted curve in either direction with a large enough effect, not every such curve was filed as active;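 further: ME-180 reporter cells stimulated with EGF at its EC50 level; on the % scale 0 is the no-effect control and ±100 the full control effect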). As to conditions: ME-180 (cervical carcinoma) AP-1-bla reporter, EGF-induced, beta-lactamase ratio, 5 h; series mostly up to 17.2 µM. The method, boiled down:
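In this screen, ME-180 cells in Opti-MEM with 0.5% dialyzed FBS received EC50 EGF and compound titrations for 5 h. AP-1 reporter beta-lactamase was detected via CCF4 ratio, giving AC50 for positive and negative modulators.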

A short description of test [9]: NFAT Signaling Pathway (AID 444; active means well fitted curve in either direction with a large enough effect, not every such curve was filed as active;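 further: carbachol stimulus at about its EC50 of 1 µM final; on the % scale 0 is the no-effect control and ±100 the full control effect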). As to conditions: Jurkat NFAT-bla M1, carbachol, beta-lactamase ratio, 5 h; at 17.2 µM (top of the series) unless noted. The method, boiled down:
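Read-out: CCF4 FRET ratio (460 nm/530 nm) after 1 h RT dye loading, used for %activity and AC50 from titration series. Cells: Jurkat NFAT-β-lactamase/M1 line, treated with compound plus 1 uM carbachol for 5 h, 37 °C.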

On to `Oc1c(Cl)cc(Cl)c(Cl)c1Cc1c(O)c(Cl)cc(Cl)c1Cl`, for which the Potency was 0.536 µM in test [1] and 10.7 µM (active) in [2].

Consider `Cl/C(=C\n1cncn1)c1ccc(Cl)cc1Cl`, for which the Potency in [3] was 0.0631 µM (active).

Consider `CCCCC(CC)COC(=O)c1ccc(N(C)C)cc1` (stereo unspecified), for which the Potency in [1], in test [4], in [5], in [2], in [6] and in test [7] was greater than 92 µM each time.

For `NCCNc1cccc2ccccc12`, the Potency in [1], in [2], in test [6] and in test [7] was greater than 92 µM throughout.

For `CN=C(N)NCCC[C@H](N)C(=O)O`, the outcome in test [8] was inactive. Moreover, the activity change, negative = inhibition in [9] is -7.03% [at 38 µM].

On to `O=C(c1ccc(F)cc1)C1CCN(CCn2c(=S)[nH]c3ccccc3c2=O)CC1`, for which the Potency in test [3] is 15.8 µM (active).

With `O=C1C(=O)c2ccccc2C(O)=C1C1CCC(c2ccc(Cl)cc2)CC1` (stereo unspecified), in test [8], the result was inactive. Also, the activity change, negative = inhibition in test [9] was -25%.

For the molecule `CCN(CC)CCNC(=O)COc1ccc(OC)cc1`, the outcome in test [8] was inactive. The activity change, negative = inhibition in test [9] was -21.8%.

Turning to `CC[C@H](c1ccc(O)cc1)[C@@H](CC)c1ccc(O)cc1`, the Potency in test [3] was 12.6 µM (active).
